Test results taken from PubChem BioAssay.
Calls of active or inactive are those of the source.

Experiments:
Albumin (Bos taurus) = Albumin (Bos taurus) (UniProt P02769); assay: compounds binding labelled BSA control protein – biochemical, small-molecule microarray, Alexa647 label, 635/667 nm fluorescence, artefact control for SMM control protein annotation, profiling panel (AID 1118); details: BSA-A647 binding, fluorescence 635 nm, higher = more signal;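 also: score merges 667 nm emission intensity and signal-to-noise per printed compound spot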
Chain of Albumin (Bos taurus) (P02769 whole entry, looked up): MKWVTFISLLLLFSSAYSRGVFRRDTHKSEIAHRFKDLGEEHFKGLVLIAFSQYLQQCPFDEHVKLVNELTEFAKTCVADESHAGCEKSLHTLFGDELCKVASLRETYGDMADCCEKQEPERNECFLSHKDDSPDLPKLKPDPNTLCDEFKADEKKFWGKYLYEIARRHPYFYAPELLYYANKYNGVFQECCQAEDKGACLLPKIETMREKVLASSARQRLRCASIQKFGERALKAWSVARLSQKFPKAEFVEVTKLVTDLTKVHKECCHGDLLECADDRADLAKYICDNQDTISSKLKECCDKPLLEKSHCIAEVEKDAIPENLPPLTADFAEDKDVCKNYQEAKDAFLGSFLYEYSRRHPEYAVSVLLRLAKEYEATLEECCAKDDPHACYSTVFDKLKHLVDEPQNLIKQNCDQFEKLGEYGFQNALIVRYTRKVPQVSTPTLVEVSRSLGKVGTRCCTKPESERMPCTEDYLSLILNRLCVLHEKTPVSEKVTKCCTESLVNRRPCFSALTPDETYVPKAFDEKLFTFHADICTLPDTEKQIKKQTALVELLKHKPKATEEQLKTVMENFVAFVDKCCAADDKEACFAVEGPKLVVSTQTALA

[1] = probe aXIP binding to arrayed compounds – biochemical, NeuroSMM set, 635/667 nm fluorescence, primary screen (AID 1119); details: small-molecule microarray, higher = more signal, called active from +8 up or from −8 down;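 also: probe is the protein aXip251-270 applied at 1 µg/mL to compound-printed slides; binding of probe to printed compounds measured as 667 nm fluorescence plus signal to noise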
[2] = probe aNOTCH3 binding on compound microarray – biochemical, small-molecule microarray, 635/667 nm fluorescence, primary screen (AID 1120); details: higher = more signal;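 also: probe is a biotin-tagged antibody raised against NOTCH3 rather than NOTCH3 protein; score merges spot fluorescence near 667 nm with spot signal to noise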
[3] = probe aNOTCH2 binding on compound microarray – biochemical, small-molecule microarray, 635/667 nm fluorescence, primary screen (AID 1121); details: higher = more signal;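 also: score merges feature fluorescence read at 667 nm with its signal to noise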
[4] = biological target: Carbonic anhydrase 2 (Homo sapiens) (UniProt P00918); assay: compounds binding carbonic anhydrase 2 – biochemical, small-molecule microarray, Alexa647-labelled CAII, profiling panel (AID 1122); details: CAII-A647 binding fluorescence, higher = more signal
[5] = COS7 lysate on small-molecule microarray, probe aHis, 635 nm (AID 1123); details: COS7 cell lysate, fluorescence, higher = more signal;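 also: z-score combines 667nm fluorescence intensity with signal-to-noise per printed compound spot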
[6] = probe aLAP1 signal on lysate-treated microarray – cell lysate, small-molecule microarray, COS7 lysate, primary screen (AID 1124); details: probe aLAP1, fluorescence, higher = more signal;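 also: lysate comes from COS7 cells expressing LAP1 and is applied at 0.3 µg/mL; score merges spot fluorescence near 667 nm with signal-to-noise over triplicate slides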
Sam68 (KHDRBS1) = assay: compounds binding KHDRBS1 protein – biochemical, small-molecule microarray, 635 nm fluorescence, primary screen (AID 1125); details: higher = more signal;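 also: score merges 667 nm channel intensity with signal to noise over triplicate slides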
[7] = test system: Chordin-like protein 2 (CHRDL2); assay: compounds binding chordin-like 2 – biochemical, small-molecule microarray, 635 nm fluorescence, primary screen (AID 1126); details: fluorescence 635 nm, higher = more signal;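 also: printed compound slides probed with Chrdl2 protein at 4 µg/mL for 1 h at 4 C; score merges 667 nm emission intensity with signal to noise over three replicate slides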
[8] = biological target: Concanavalin-A (Canavalia ensiformis) (UniProt P02866); assay: compounds binding concanavalin A lectin – biochemical, small-molecule microarray, Alexa647 label, 635 nm, artefact control for SMM control protein annotation, primary screen (AID 1127); details: ConA-A647 binding fluorescence, higher = more signal;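 also: z combines 667 nm emission intensity with signal-to-noise across three replicate slides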
Chain of Concanavalin-A (Canavalia ensiformis) (P02866 whole entry, looked up): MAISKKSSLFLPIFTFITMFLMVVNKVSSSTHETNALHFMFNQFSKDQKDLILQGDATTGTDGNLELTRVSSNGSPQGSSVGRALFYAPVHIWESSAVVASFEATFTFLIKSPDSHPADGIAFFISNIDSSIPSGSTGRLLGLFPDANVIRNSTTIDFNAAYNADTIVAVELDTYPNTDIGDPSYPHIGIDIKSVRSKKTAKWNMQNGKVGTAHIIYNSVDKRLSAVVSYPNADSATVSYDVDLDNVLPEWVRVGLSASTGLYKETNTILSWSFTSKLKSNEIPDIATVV

Compound | composite z-score (Albumin (Bos taurus)) | composite Z-score [1] | composite z-score [2] | composite z-score [3] | composite z-score [4] | composite z-score [5] | composite z-score [6] | composite z-score (Sam68 (KHDRBS1)) | composite z-score [7] | composite z-score [8]
[N-]=[N+]=NCc1ccccc1[C@H]1OC(c2ccc(OCCCO)cc2)=N[C@@]1(Cc1ccccc1)C(=O)NCc1ccccc1 | 0.882 | -0.157 (inactive) | 0.0884 | -0.283 | 0.448 | 2.88 | 0.444 | 1.26 | 0.547 | 0.824
C=CCOC(=O)[C@@H]1[C@H]2C(=O)O[C@H](c3ccccc3)[C@H](c3ccccc3)N2[C@H](c2ccc(OCCOC(=O)[C@@H]3C[C@@H]4C(=O)N[C@@H](Cc5ccccc5)C(=O)N4[C@@H]3c3ccc(O)cc3)cc2)[C@@]12C(=O)Nc1ccc(I)cc12 | -0.47 | 0.364 (inactive) | 0.251 | -0.0984 | 0.299 | 1.28 | 0.0186 | 1 | 0.918 | 1.18
COCCOC(=O)N1C(=O)[C@@]2(c3cc(C#Cc4ccc(OC)cc4)ccc31)[C@H](c1ccc(O)cc1)N1[C@H](c3ccccc3)[C@H](c3ccccc3)OC(=O)[C@H]1[C@@H]2C(=O)NC[C@H](O)c1ccccc1 | 0.298 | 0.434 (inactive) | 0.385 | -0.0878 | 0.317 | 1.04 | 0.693 | 1.29 | 0.374 | 1.17
O=C1C2C=CC(C(O)c3c(F)cccc3Cl)N(Nc3ccccc3)C2C(=O)N1c1ccccc1 (stereo not given) | 0.876 | 0.229 (inactive) | 0.418 | 0.014 | 0.382 | 2.81 | 0.045 | 1.31 | -0.3 | 1.14
COC(=O)c1c(CC[C@@H](CO)NC(=O)N[C@@H](C)Cn2cc(C3(O)CCCCC3)nn2)oc(C(C)=O)c1C(=O)OC | 0.0745 | 0.502 (inactive) | 0.0596 | -0.0466 | 0.421 | 0.377 | -0.0869 | 1.29 | 1.02 | 1.02
O=C1O[C@@H](c2ccccc2)[C@@H](c2ccccc2)N2[C@@H](c3ccccc3OCCO)[C@]3(C(=O)Nc4ccc(C#CC5=CCCCC5)cc43)[C@@H](C(=O)Nc3nc4ccccc4s3)[C@H]12 | 0.778 | 0.243 (inactive) | 0.0715 | -0.0583 | 0.272 | 1.39 | 0.399 | 1.3 | 0.309 | 1.06
C=CCNC(=O)[C@@H]1[C@H]2C(=O)O[C@H](c3ccccc3)[C@H](c3ccccc3)N2[C@H](c2ccc(OCCO)cc2)[C@@]12C(=O)Nc1ccc(C#CCCO)cc12 | 0.495 | 0.858 (inactive) | 0.999 | 0.403 | 0.659 | 2.62 | 0.906 | 1.29 | 1.15 | 1.15
CCCCN1CC=CC23O[C@@H]4C=CCOC(=O)[C@@H]4[C@H]2C(=O)N(CCCCCO)[C@@H]3C1=O (stereo not given in full) | 0.914 | 0.102 (inactive) | -0.199 | -0.0422 | 0.858 | 1.8 | 1.3 | -0.445 | -0.769 | -1.08
C=CCN1C(=O)[C@]2(O[C@H](CCO)[C@@H]([Si](C)(C)c3ccc(OC)cc3)[C@@H]2C)c2cc(N3CCCCC3=O)ccc21 | 0.694 | 0.801 (inactive) | 0.135 | -0.106 | 0.163 | 1.86 | 0.279 | 1.28 | 0.122 | 0.877
CCCC[C@@H]1C[C@H]1[C@@H](NC(=O)c1ccco1)c1ccc(Cl)cc1 | 0.796 | -0.0717 (inactive) | 0.193 | -0.0164 | 0.637 | 1.99 | 0.65 | 1.33 | -0.414 | 1.07
CN(C)CCCCCCNC(=O)[C@@H]1C[C@@H]2C(=O)N[C@@H](CCCCN)C(=O)N2[C@@H]1c1cccc(OCCO)c1 | 1.05 | 7.35 (inactive) | 1.79 | 0.72 | 0.92 | 2.35 | 1.2 | 1.32 | 1.2 | 1.24
CCCCC(O)C1C=CC2C(=O)N(c3ccccc3)C(=O)C2N1Nc1ccccc1F (stereo not given) | 0.8 | 1.54 (inactive) | 0.378 | 0.387 | 0.747 | 2.54 | 0.439 | 1.12 | 0.0354 | 1.13
COc1ccc([C@H]2C[C@H]3C(Br)=C[C@@H]2C(=O)[C@]32CO2)cc1 | -1.13 | -0.624 (inactive) | -0.176 | -0.075 | -0.539 | -0.442 | -0.0737 | -0.99 | 0.736 | 0.125
[N-]=[N+]=Nc1ccccc1C[C@]1(C(=O)NCC(O)CO)N=C(c2ccc(OCCCO)cc2)O[C@H]1c1ccccc1N=[N+]=[N-] (stereo not given in full) | 0.376 | 0.045 (inactive) | 0.0151 | 0.0809 | 0.391 | 1.69 | -0.352 | 0.431 | -0.424 | -0.899
COc1ccc([Si](C)(C)[C@H]2[C@H](CC(=O)N3CCC[C@H]3CO)O[C@@]3(C(=O)N(Cc4cccc(N5C(=O)c6cccc7cccc5c67)c4)c4ccccc43)[C@@H]2C)cc1 | 0.416 | 0.488 (inactive) | 0.143 | -0.0745 | 0.346 | 1.53 | 0.0595 | 1.04 | 0.956 | 1.1
C#CCN(CC=C(C)C)[C@H](CO)c1ccccc1 | -0.258 | 0.289 (inactive) | 0.0081 | -0.0819 | -0.0144 | -0.41 | -0.277 | 0.584 | -0.184 | -0.711
COc1ccc([Si](C)(C)[C@@H]2[C@@H](CC(=O)N3Cc4ccccc4C[C@H]3CO)O[C@]3(C(=O)N(C)c4c(Br)cc(C)cc43)[C@H]2C)cc1 | 0.494 | 0.136 (inactive) | 0.0562 | -0.164 | 0.574 | 0.498 | 0.172 | 1.31 | 1.11 | 1.13
C=CCN(Cc1ccccc1)C(=O)C(c1cccs1)N(CCOCCO)C(=O)/C=C\C(=O)O (stereo not given) | -0.462 | 0.131 (inactive) | -0.553 | -0.165 | 0.39 | -0.25 | -0.658 | -0.754 | -3.82 | -1.33
COc1ccc([Si](C)(C)[C@@H]2[C@@H](CCO)O[C@]3(C(=O)N(Cc4ccc(N5C(=O)COc6ccccc65)cc4)c4ccccc43)[C@H]2C)cc1 | 0.671 | -0.539 (inactive) | 0.305 | -0.0924 | 0.59 | 1.55 | 0.844 | 1.33 | 0.106 | 1.07
C#CCNC(=O)[C@H](Cc1ccccc1)NC(=O)CCC(=O)O | -1.09 | 1.42 (inactive) | -0.262 | -0.161 | -0.124 | -0.301 | 0.236 | -1.74 | -0.471 | -1.83
CN(C)C(=O)[C@@]1(Cc2ccccc2)N=C(c2ccc(OCCCO)cc2)O[C@H]1c1ccccc1N=[N+]=[N-] | 0.952 | -0.0707 (inactive) | 0.516 | -0.0422 | 0.765 | 2.88 | 0.935 | 1.29 | 0.152 | 1.13
CC(C)(C)C(=O)N[C@@H](c1ccc(Cl)cc1)[C@]1(C)C[C@H]1C1CCCCC1 | 0.886 | -0.149 (inactive) | 0.449 | 0.347 | 0.505 | 2.12 | 0.968 | 1.29 | -0.319 | 1.19
O=C1OCCC/C=C\[C@H]2OC34C=CCN(c5ccc6ccccc6c5)C(=O)[C@H]3N(CCCCCCO)C(=O)[C@@H]4C12 (stereo not given in full) | 0.0499 | 0.611 (inactive) | -0.256 | -0.163 | 0.946 | -0.0749 | 0.978 | -0.468 | -1.65 | -0.83
COCCOC(=O)N1C(=O)[C@@]2(c3cc(C#CC4=CCCCC4)ccc31)[C@H](C(=O)Nc1nc3ccccc3s1)[C@H]1C(=O)O[C@H](c3ccccc3)[C@H](c3ccccc3)N1[C@@H]2c1ccccc1OCCO | 0.657 | -0.478 (inactive) | 0.757 | 0.248 | 0.188 | 1.1 | -0.123 | 1.13 | 0.367 | 1.14
CC(=O)NCCCC[C@@H]1NC(=O)[C@@H]2C[C@H](C(=O)NCCCCN(C)C)[C@H](c3cccc(OCCO)c3)N2C1=O | -0.374 | 0.714 (inactive) | -0.186 | -0.112 | 0.57 | 0.944 | 0.511 | 0.259 | 0.462 | 0.664
COCC(=C=CC[C@@H](O)c1ccccc1OCCO)C[C@@H](O)c1cc(Cl)cc(Cl)c1O | 0.641 | 0.103 (inactive) | 0.129 | -0.14 | 0.38 | 1.24 | 0.822 | 1.3 | 0.476 | 1.08
O=C1NC(=O)C2C1C=CC(C(O)Cc1ccccc1)N2Nc1ccc(Cl)cc1Cl (stereo not given) | 0.809 | -0.082 (inactive) | 0.198 | -0.11 | 0.803 | 2.07 | -0.226 | -1.18 | -1.15 | -0.652
COc1ccc(C(=O)Nc2cccc(CN3C(=O)[C@]4(O[C@H](CCO)[C@@H]([Si](C)(C)c5ccc(OC)cc5)[C@@H]4C)c4ccccc43)c2)cc1 | 0.0296 | -0.494 (inactive) | 0.0297 | -0.112 | 0.41 | 0.787 | 0.593 | 1.21 | 0.379 | 1.13
COC(=O)c1c(CC[C@@H](CO)NC(=O)N[C@H](Cn2cc(Cc3ccccc3)nn2)C(C)C)oc(C(C)=O)c1C(=O)OC | 0.0007 | 0.255 (inactive) | -0.0159 | -0.202 | 0.43 | 0.889 | 0.0096 | 0.709 | 0.0618 | 0.321
O=C(NCc1ccccc1)[C@@H]1c2ccccc2C(=O)N(CC23CC4CC(CC(C4)C2)C3)[C@H]1c1ccc(CO)cc1 | 0.438 | 1.23 (inactive) | -0.274 | -0.265 | 0.467 | 0.813 | 1.17 | 1.28 | 0.452 | 1.1
